Records with an inconclusive call do not appear. A call without a number means that no potency is given here. Active and inactive are the calls of the source. Calls follow the shape of the dose curve; as a rule, active = well fitted inhibition curve with a large enough effect; inconclusive = small, poorly fitted or top-dose-only effect; inactive = flat fitted curve, though single readings scatter.
Potency is read from the fitted curve at half-maximal effect.

In the test the test system is Zika virus NS2B-NS3 protease. Description: Primary screen GU AMC qHTS for Zika virus inhibitors (AID 1347154). Also: nearly all actives have a fitted effect of over 70% in size. Conditions: Zika NS2B-NS3 unlinked protease, AMC fluorogenic substrate; series mostly up to 54.1 µM. The gist of the method: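 Unlinked Zika NS2B hydrophilic domain–NS3 protease complex at 25 nM in 10 mM Tris-HCl pH 8.0, 0.01% Tween 20, with an AMC peptide substrate. Fluorescence change (340/450 nm) over 15 min at room temperature, normalized to controls, fitted to 4-parameter Hill.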
Turning to `Cc1ccc(C(=O)N(CCCN)[C@@H](c2oc3cc(Cl)ccc3c(=O)c2Cc2ccccc2)C(C)C)cc1`, the Potency entry is “inactive”.

For `O=C1CN2Cc3c(ccc(Cl)c3Cl)N=C2N1`, the Potency result is “inactive”.

In the case of `CCC=CC[C@H]1C(=O)CC[C@@H]1CC(=O)OC`, the Potency result was “inactive”.

As for `CCCCC(C)(C)[C@H](O)C=C[C@H]1[C@H](O)CC(=O)[C@H]1CC=CCCCC(=O)O`, the Potency entry is “inactive”.

On to `N#Cc1c(N(CC(=O)O)CC(=O)O)sc(C(=O)O)c1CC(=O)O`, for which the Potency entry is “inactive”.

As for `CCC(c1ccc(O)cc1)C(CC)c1ccc(O)cc1` (configuration not stated), the Potency entry was “inactive”.

With `CNc1nc(-c2ccc3c(N)n[nH]c3c2)cc(N2C[C@@H](C(=O)NC3CCCCC3)CC[C@@H]2C)n1`, the Potency entry is “inactive”.

As to `Cc1cc(NC(=O)Nc2ccc(N(C)C)cc2)c2cc(F)cc(F)c2n1`, the Potency result is “inactive”.

`Cc1cn([C@@H]2C[C@@H](O)[C@H](CO)O2)c(=O)[nH]c1=O`: the Potency entry is “inactive”.

Turning to `CN(C(Cc1ccc(OS(=O)(=O)c2cccc3cnccc23)cc1)C(=O)N1CCN(c2ccccc2)CC1)S(=O)(=O)c1cccc2cnccc12` (configuration not stated), the Potency entry was “inactive”.

In the case of `OC[C@H]1O[C@@H](OCCc2ccc(O)cc2)[C@H](O)[C@@H](O)[C@H]1O`, the Potency entry is “inactive”.

As for `CC1(C)OC2CC3C4CC(F)C5=CC(=O)C=CC5(C)C4C(O)CC3(C)[C@]2(C(=O)CO)O1` (some centres not stated), the Potency result was “inactive”.

As for `Cc1ccc(C2=Nc3ccc(Cl)cc3OC2)cc1`, the Potency entry is “inactive”.

On to `C[C@H]1O[C@@H](n2cc(F)c(=O)[nH]c2=O)[C@H](O)[C@H]1O`, for which the Potency entry was “inactive”.

With `O=C(NC[C@H](O)CO)c1ccncc1Nc1ccc(I)cc1F`, the Potency result was “inactive”.

Take `O=C(c1ccc(C=Cc2n[nH]c3ccccc23)cc1)N1CCNCC1`: the Potency was 7.64 µM (active).

Regarding `OC1CCC(Nc2ncc3nc(Nc4c(F)cc(F)cc4F)n([C@@H]4CCOC4)c3n2)CC1` (some centres not stated), the Potency is 24.1 µM (active).

With `CN1CCN2c3ncccc3Cc3ccccc3C2C1` (configuration not stated), the Potency entry is “inactive”.

On to `COc1cc2ncn(-c3cc(OCc4ccccc4S(C)(=O)=O)c(C#N)s3)c2cc1OC`, for which the Potency result is “inactive”.

For `CO[C@H]1O[C@@H]2O[C@@]3(C)CC[C@@H]4[C@@H](C)CC[C@@H]([C@H]1C)[C@@]24OO3`, the Potency result is “inactive”.

For the molecule `Cc1ccc(NC(=O)c2ccc(CN3CCN(C)CC3)cc2)cc1Nc1nc(-c2cccnc2)cs1`, the Potency entry is “inactive”.

On to `CCOC(=O)N1c2ccc(C(F)(F)F)cc2[C@@H](N(Cc2cc(C(F)(F)F)cc(C(F)(F)F)c2)C(=O)OC)C[C@H]1CC`, for which the Potency result was “inactive”.

As to `Cc1nn(Cc2ccccc2Cl)c(C)c1CN(C)CC(O)COc1ccc(Cl)cc1` (configuration not stated), the Potency result was “inactive”.

With `CNC1[C@H](O)C(O[C@@H]2C(O)C(O[C@H]3O[C@H]([C@@H](C)NC)CC[C@H]3N)[C@@H](N)C[C@H]2N)OC[C@]1(C)O` (some centres not stated), the Potency entry is “inactive”.

Regarding `O=C(O)CCC=CCC[C@@H]1[C@H](N2CCCCC2)[C@@H](O)C[C@@H]1OCc1ccc(-c2ccccc2)cc1`, the Potency result is “inactive”.

With `CCC(=O)NCC[C@@H]1CCc2ccc3c(c21)CCO3`, the Potency result is “inactive”.

Regarding `CC(O)=C(C#N)C(=O)Nc1ccc(C(F)(F)F)cc1`, the Potency result is “inactive”.

On to `NC(N)=Nc1nc(CSCCC(N)=NS(N)(=O)=O)cs1`, for which the Potency entry was “inactive”.

As to `OCCn1cc(-c2ccc3c(c2)CCC3=NO)c(-c2ccncc2)n1`, the Potency entry is “inactive”.

For `Cc1cc(CS(=O)(=O)c2ccccc2)cc(OCc2ccc(CN3CCC[C@H]3CO)cc2)c1`, the Potency entry was “inactive”.

As for `CCNC(=O)CCCC=CC[C@@H]1[C@H](C=CC(O)CCc2ccccc2)[C@@H](O)C[C@@H]1O` (some centres not stated), the Potency entry is “inactive”.

With `NC(=O)c1ncn([C@@H]2O[C@H](CO)[C@@H](O)[C@@H]2O)n1`, the Potency result is “inactive”.

As for `O=C1CCCC(=O)C1C(=O)c1ccc(C(F)(F)F)cc1[N+](=O)[O-]`, the Potency entry was “inactive”.

As for `CN1C(=O)C[C@H](C(=O)N[C@@H](Cc2cnc[nH]2)C(=O)N2CCC[C@@H]2C(N)=O)NC1=O`, the Potency entry was “inactive”.

With `CCC(=C(CC)c1ccc(O)cc1)c1ccc(O)cc1`, the Potency result is “inactive”.

Regarding `CCOC(=O)[C@@H](N)CCC(=O)N[C@@H](CSCc1ccccc1)C(=O)N[C@@H](C(=O)OCC)c1ccccc1`, the Potency entry was “inactive”.

As for `COC1CCC(C(=O)c2ccc3nc4c(cc3c2)CCCO4)CC1` (configuration not stated), the Potency entry is “inactive”.

These data come from PubChem BioAssay (NCATS).
